# Measured values taken from PubChem BioAssay AID1347076 (National Center for Advancing Translational Sciences (NCATS), 2019).
# The campaign covered roughly 400,000 compounds. About 13,000 (3.2%) were called active. Not shown: some 18% with an inconclusive outcome. The sample holds actives, similar compounds and a random draw of the others, so the mix is not that of the screen. Calls come from the whole dose curve; as a rule, active = well fitted cell-killing curve with a large enough effect; inconclusive = small, poorly fitted or top-dose-only effect, or effect the other way; inactive = flat fitted curve, though single readings scatter.
# Assay: qHTS assay for MDR1-selective chemotherapeutics: Primary screen using the drug-selected MDR subline cells KB-V1; note: nearly all actives have a fitted effect of over 60% in size
# Conditions: KB-V1 MDR cells viability, CellTiter-Glo, 72 h; series mostly up to 46.1 µM; activity change, negative = cytotoxicity: at the top concentration
# Procedure, shortened: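 In this primary screen, KB-V1 cells overexpressing P-gp are incubated with library compounds (lowest to highest concentration) for 72 h at 37 degrees C before a luminescent ATP viability read.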
# % is set by controls: 0 for no effect and ±100 for the full control effect; potency is the fitted concentration of half-maximal effect.
Structure (SMILES),"activity change, negative = cytotoxicity",Potency
C[C@H]1CN([C@@H](C)CO)C(=O)c2cc(-c3ccccc3F)cnc2O[C@H]1CN(C)C(=O)C1CCOCC1,2.17% (inactive),–
Oc1ccc(Br)cc1C1C=C(c2ccc3c(c2)OCO3)NC(c2ccc(Cl)cc2)N1 (centres undefined),11.4% (inactive),–
N=c1c2c3c(sc2ncn1CCCN1CCOCC1)CCCCC3,–,8.2 µM (active)
CC(=O)c1cccc(NC(=O)[C@@H](NC(N)=O)C(C)C)c1,0% (inactive),–
CS(=O)(=O)N1CCCCC1c1cc(C(=O)NCc2ccccc2)no1 (centres undefined),-1.31% (inactive),–
Cc1ccc(C(=O)NC(C)C(c2cccs2)N2CCOCC2)cc1C (centres undefined),-8.87% (inactive),–
COCCNS(=O)(=O)c1cc(-c2nn3c(C)nnc3c3ccccc23)ccc1C,5.47% (inactive),–
CN(Cc1cncn1C)c1ncnc2ccc(-c3ccc4c(c3)OCO4)cc12,0% (inactive),–
COC(=O)c1ccc(COc2ccc(/C=N/NC(=O)C(=O)Nc3ccc(OC)cc3)cc2OC)o1,-3.79% (inactive),–
CCCn1nc(NS(=O)(=O)c2ccccc2)c2cc3cc(C)ccc3nc21,–,14.6 µM (active)
CCC(C)C(CO)NC(=O)/C=C/[C@H]1O[C@@H](n2cnc3c(NC(=O)c4ccccc4)ncnc32)[C@H](O)[C@@H]1O (some centres undefined),0% (inactive),–
Cc1ccccc1-c1ccc(Nc2ccc(C(=O)N3CCOCC3)cc2)nn1,–,14.6 µM (active)
COc1ccc(CCNC(=O)Cc2ccc(C)cc2)cc1OC,-23.9% (inactive),–
O=C(Nc1cccc2c1CCCC2)C1CCN(C(=O)NC2CCCCC2)CC1,–,13 µM (active)
COC(=O)c1c(NC(=O)CN2C(=O)NC(CCc3ccccc3)C2=O)sc2c1CCCCC2 (centres undefined),0.551% (inactive),–
COc1cccc(-c2noc(C3CCCN(C(=O)c4ccc(F)cc4)C3)n2)c1 (centres undefined),0% (inactive),–
COc1ccc(OC)c(Cc2cnc3nc(N)nc(N)c3c2C)c1,–,10.3 µM (active)
O=C(Nc1ccn(Cc2ccccc2)n1)c1cccc(F)c1,0% (inactive),–
COc1ccc(NC(=O)CSc2nc3ncccc3[nH]2)c(OC)c1,-1.22% (inactive),–
Cc1ccc(Oc2c(C(F)(F)F)oc3c(CN4CCCCC4)c(O)ccc3c2=O)cc1,-0.449% (inactive),–
CSCCC(NC(=O)COc1ccccc1)C(=O)N(C)CC(=O)Nc1ccc(C)cc1 (centres undefined),–,16.4 µM (active)
COc1ccc(-c2cc3nc(NCCOc4ccccc4)ccn3n2)cc1,-1.29% (inactive),–
COC(=O)c1ccc2nc(-c3ccc(F)cc3)c(Cc3ccc(C)cc3)n2c1,–,9.2 µM (active)
NC(=O)C1CCN(c2ncc(-c3ccc(Cl)cc3)s2)CC1,13.3% (inactive),–
C[C@H](CO)N1C[C@H](C)[C@@H](CN(C)C(=O)C2CCCCC2)OCc2cnnn2CCCC1=O,0% (inactive),–

Structure (SMILES),"activity change, negative = cytotoxicity",Potency
CCc1nc2c(OCC(N)=O)cccn2c1N(C)C(=O)c1ccc(OC)cc1,0% (inactive),–
Cc1cc2nc(NC(=O)c3ccc(S(=O)(=O)N4CCOCC4)cc3)sc2cc1C,0% (inactive),–
CC(C)COP(=O)(c1ccc(N(C)C)cc1)C(Nc1ccccc1)c1cccnc1 (centres undefined),–,23.1 µM (active)
COc1cccc(C(=O)OCC(=O)c2[nH]c(C)c(C(C)=O)c2C)c1,-9.26% (inactive),–
Cc1cccc(N2CCN(Cc3c(C)n(C)n(-c4ccccc4)c3=O)CC2)c1C,–,18.4 µM (active)
CCn1c(CSc2ncccn2)nnc1SCC(=O)N1c2ccccc2CC1C (centres undefined),–,11.6 µM (active)
COc1ccc(CNC(=O)CCCn2nc(C)c([N+](=O)[O-])c2C)cc1,–,25.9 µM (active)
Cc1ccc2nc(/C(C#N)=C/c3ccc(-c4ccc(C(=O)OC(C)C)cc4)o3)[nH]c2c1,0.0041% (inactive),–
O=c1c(NCc2cccs2)nccn1-c1ccccc1,9.24% (inactive),–
COc1ccc(C2C(=O)N(C3CCCCC3)CC(=O)N2Cc2ccccc2Cl)cc1OC (centres undefined),-16% (inactive),–
COc1ccc(C(=O)C(OP(=O)(OC)OC)c2ccccc2OC)cc1 (centres undefined),-16.5% (inactive),–
COc1ccc(C)cc1NC(=O)NCc1ccccn1,0% (inactive),–
CCOC(=O)N1CCN(C(=O)COc2ccc(Cl)cc2C)CC1,0% (inactive),–
CC1(C(=O)NCc2ccccc2)CN(S(C)(=O)=O)CC(=O)N1CC(F)(F)F (centres undefined),5.12% (inactive),–
CCCS(=O)(=O)NC(=O)C1(C)CCN(C(=O)c2sccc2C)C1 (centres undefined),2.03% (inactive),–
CCCCNC(=O)Cn1c(SCc2cccc(Cl)c2)nc2ccncc21,24.9% (inactive),–
C[C@H]1CN([C@@H](C)CO)C(=O)CCCn2cc(nn2)CO[C@@H]1CN(C)S(=O)(=O)c1ccc(-c2ccccc2)cc1,13.4% (inactive),–
Cc1ccc(C)c(S(=O)(=O)N2CCN(c3ncnc4sccc34)CC2)c1,–,7.31 µM (active)
CCN(CC)CCNc1ncnc2c1cnn2-c1cc(Cl)ccc1C,-1.34% (inactive),–
Cc1occc1C(=O)Nc1nnc(C2CCCCC2)s1,–,16.4 µM (active)
Cc1ccc(C)c(C(O)c2ncc(-c3cccc4ccccc34)[nH]2)c1 (centres undefined),3.86% (inactive),–
COc1cc(C(C)=O)ccc1OC(C)C(=O)Nc1ccc(S(=O)(=O)N2CCCC2)cc1 (centres undefined),0% (inactive),–
COc1ccccc1Cc1c(-c2ccc(Cl)cc2)nc2ccc(Cl)cn12,-5.46% (inactive),–
CCC(C(=O)Nc1c(C)cccc1C)n1c(-c2cc(C)cs2)nc2ccccc21 (centres undefined),-20.7% (inactive),–
COc1ccc(-c2csc(N3CCN(Cc4ccc5c(c4)OCO5)CC3)n2)cc1,–,13 µM (active)

Structure (SMILES),"activity change, negative = cytotoxicity",Potency
C[C@H]1CN([C@@H](C)CO)S(=O)(=O)c2ccc(Br)cc2O[C@H]1CN(C)C(=O)c1cnccn1,-2.51% (inactive),–
CCCCC12CN3CC(C)(CN(C1)C3c1ccc(O)c(OC)c1)C2=O (centres undefined),-1.76% (inactive),–
Cc1cccc(N(CC(=O)N2CCCC2)S(C)(=O)=O)c1C,-10.2% (inactive),–
O=C1NC(c2cc3c(cc2Cl)OCO3)Oc2ccccc21 (centres undefined),0.321% (inactive),–
COc1ccc(-c2csc(-c3c(N)c(C(=O)c4ccc(OC)c(OC)c4)n4ccccc34)n2)cc1,10.1% (inactive),–
O=[N+]([O-])c1ccc(C(S(=O)(=O)Cc2ccccc2)S(=O)(=O)Cc2ccccc2)cc1,-7.5% (inactive),–
CC(=O)Nc1ccc(Nc2cc(C)nc(Nc3ccc(NC(C)=O)cc3)n2)cc1,0.471% (inactive),–
COc1ccc(CNC(=O)c2c(C)cc(=O)oc2C)cc1OC,13.8% (inactive),–
N#CCC(=O)N/N=C/c1cn(Cc2ccc3ccccc3c2)c2ccccc12,-0.985% (inactive),–
CC(C)(O)C#Cc1ccc(CNC[C@H]2O[C@@H](n3cnc4c(=O)[nH]c(N)nc43)[C@H](O)[C@@H]2O)s1,8.09% (inactive),–
OCCN1CCN(c2ncnc3c2ncn3[C@H]2CN(Cc3ccco3)C[C@@H](CO)O2)CC1,-0.202% (inactive),–
CN(C)c1ccc(/C=C/c2sc3ccccc3[n+]2CCCCBr)cc1,-5.39% (inactive),–
CN(Cc1cccnc1)C(=O)c1cc(COc2ccc3ncccc3c2)on1,–,5.17 µM (active)
CCOC(=O)C1CCN(C(=O)Nc2ccc(C)c(Cl)c2)CC1,-17.6% (inactive),–
Cc1c(C(=O)NCc2ccccc2)cnn1-c1ccccc1,-2.59% (inactive),–
CCCCn1c(CNC(=O)C23CC4CC(CC(C4)C2)C3)nnc1SCC(=O)Nc1ccc(C)cc1,-26.2% (inactive),–
CCCCCCN1C[C@H](O)[C@@H](n2cc(C3CC3)nn2)C[C@@H]1c1ccc(Cl)cc1,0% (inactive),–
COc1ccc2c(c1)C(SCC(=O)NCc1ccccc1)CC(C)(C)O2 (centres undefined),-13.6% (inactive),–
COc1ccc(CNC(=O)Cc2ccc(-c3ccccc3)cc2)cc1OC,–,7.31 µM (active)
O=C(Cn1cc(C(F)(F)F)ccc1=O)N/N=C/c1ccc(Cl)cc1Cl,-21.2% (inactive),–
Nc1nc2cc(Cl)ccc2n1N,0.774% (inactive),–
CCc1nc2c(OCc3ccccc3)cccn2c1N(C)C(=O)c1ccco1,-2.97% (inactive),–
COc1ccccc1-n1c(-c2cc(-c3ccco3)[nH]n2)n[nH]c1=S,2.88% (inactive),–
CC1CCN(c2ccc3c(c2)S(=O)(=O)c2cc(C(=O)O)ccc2C3=O)CC1,-17.6% (inactive),–
CC(C)(C)c1ccc(C(=O)NCCn2c(N)c(C#N)c3nc4ccccc4nc32)cc1,-6.17% (inactive),–

Structure (SMILES),"activity change, negative = cytotoxicity",Potency
CCc1nc2ccc(C(=O)Nc3ccc(OC)c(OC)c3)cn2c1N(C)C(=O)c1cccc(OC)c1,3.04% (inactive),–
COc1ccc(NS(=O)(=O)c2ccc(C(=O)Nc3c(C)n(C)n(-c4ccccc4)c3=O)cc2)cc1,0% (inactive),–
C[C@H]1CN([C@@H](C)CO)C(=O)CCCn2cc(nn2)CO[C@@H]1CN(C)S(=O)(=O)c1cccc(C#N)c1,-8.91% (inactive),–
C=CCn1c(SCC(=O)Nc2ccc(NC(C)=O)cc2)nc2sc(C)c(C)c2c1=O,-12.4% (inactive),–
COc1ccc(N(C)S(=O)(=O)c2ccc3c(c2)CC(C)N3C(=O)C2CC2)c(OC)c1 (centres undefined),–,8.2 µM (active)
Cc1ccnc(SCCn2c(N(C)Cc3ccccc3)nc3c2c(=O)n(C)c(=O)n3C)n1,-0.969% (inactive),–
Cc1cccc(C)c1NC(=O)C(c1cccc(F)c1)N1CCN(C)CC1 (centres undefined),-8.73% (inactive),–
CC(Sc1oc(-c2ccco2)nc1S(=O)(=O)c1ccc(Br)cc1)c1ccccc1 (centres undefined),-2.48% (inactive),–
O=C(NCc1ccc2c(c1)OCO2)c1sccc1Br,-18.2% (inactive),–
COc1ccc2[nH]c(=O)c(CN(Cc3nnnn3CCc3ccccc3)CC3CCCO3)cc2c1 (centres undefined),-18.1% (inactive),–
FC(F)(F)Oc1ccccc1C(c1nnnn1C1CCCCC1)N1CCN(C/C=C/c2ccccc2)CC1 (centres undefined),0% (inactive),–
COc1cccc(NC(=O)CSc2cc(=O)n(C)c3ccc(Cl)cc23)c1,-14.4% (inactive),–
COC(=O)c1sccc1NC(=O)c1ccc(Cl)cc1,-6.52% (inactive),–
CC(C)C[C@@H]1Cc2[nH][nH]c(=O)c2[C@H](CCc2ccccc2)O1,-23.4% (inactive),–
CCc1nc2c(=O)[nH]cnc2o1,19.1% (inactive),–
Oc1ccc(Br)cc1/C=N/Nc1ccccn1,0.606% (inactive),–
CCOCCCNCc1cc(Br)ccc1OCC,-3.55% (inactive),–
COC(=O)c1ccc2nc(-c3ccccc3)c(Cc3ccc(OC)cc3C)n2c1,–,23.1 µM (active)
CN(Cc1ccccc1)c1ccc(/C=C/c2ccnc3ccccc23)cc1,-10.1% (inactive),–
Cn1ncc([N+](=O)[O-])c1C(=O)Nc1cc(Cl)ccc1Cl,-28.7% (inactive),–
CC1CCCCN1S(=O)(=O)c1ccc(F)c(C(=O)Nc2ccccc2C(F)(F)F)c1 (centres undefined),-13.5% (inactive),–
Cn1c(-c2ccco2)nc2cc3ccccc3cc21,–,8.2 µM (active)
Cc1cccc(C(=O)NC2CCN(CC(=O)Nc3cccc(Cl)c3)CC2)c1,-32.8% (inactive),–
Cc1onc(-c2ccccc2)c1C(=O)NNC(=S)NC(=O)c1ccc(F)cc1,-9.36% (inactive),–
